# CYP2C9 act: increases human cytochrome P450 2C9 activity | hit rate 1.4% among 96,000 | activation factor at 5 µM | P11712 | recombinant CYP2C9, luciferin-H conversion, luminescence; stronger effect = higher value; factor 1 = untreated enzyme, 0 = blocked | AID 1024;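 active = activation factor of 2 or more for CYP2C9 at a 5 µM dose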
# Cav3 T inh: blocks human Cav3.2 T-type calcium channel; B-score at 10 µM; hit rate 4% among 100,000; O95180; Cav3.2-expressing cells, Fluo-4 calcium fluorescence FDSS; stronger effect = lower value;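 active = single-dose well whose peak fluorescence ratio is a statistical outlier from its plate by either plate-standardised score or position-corrected B-score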
# CYP2C19 act: cytochrome P450 2C19 (human) activation | P33261 | recombinant CYP2C19, luciferin-H EGE luminescence; stronger effect = higher value; 0 = fully inhibited enzyme, 1 = untreated enzyme | activation factor at 5 µM | 96,000 tested, under 10 active | AID 1025;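 active = activation factor of at least 2 at 5 µM in the primary screen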
# PTK2B oligo ant: Pyk2 (human) oligomerization antagonism; Q14289; Q293 cells, Pyk2 FERM NanoBiT luminescence; stronger effect = lower value; z-score (the deposit names both 25 µM and 10 µM); hit rate 0.83% among 99,000;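 active = Z-score of -3 or lower, scaled per plate to the spread of control and sample wells; inactive = z-score above -3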;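 note: negative z-score means lost luminescence so less FERM oligomerization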
# Target sequence (Q14289 whole entry, looked up): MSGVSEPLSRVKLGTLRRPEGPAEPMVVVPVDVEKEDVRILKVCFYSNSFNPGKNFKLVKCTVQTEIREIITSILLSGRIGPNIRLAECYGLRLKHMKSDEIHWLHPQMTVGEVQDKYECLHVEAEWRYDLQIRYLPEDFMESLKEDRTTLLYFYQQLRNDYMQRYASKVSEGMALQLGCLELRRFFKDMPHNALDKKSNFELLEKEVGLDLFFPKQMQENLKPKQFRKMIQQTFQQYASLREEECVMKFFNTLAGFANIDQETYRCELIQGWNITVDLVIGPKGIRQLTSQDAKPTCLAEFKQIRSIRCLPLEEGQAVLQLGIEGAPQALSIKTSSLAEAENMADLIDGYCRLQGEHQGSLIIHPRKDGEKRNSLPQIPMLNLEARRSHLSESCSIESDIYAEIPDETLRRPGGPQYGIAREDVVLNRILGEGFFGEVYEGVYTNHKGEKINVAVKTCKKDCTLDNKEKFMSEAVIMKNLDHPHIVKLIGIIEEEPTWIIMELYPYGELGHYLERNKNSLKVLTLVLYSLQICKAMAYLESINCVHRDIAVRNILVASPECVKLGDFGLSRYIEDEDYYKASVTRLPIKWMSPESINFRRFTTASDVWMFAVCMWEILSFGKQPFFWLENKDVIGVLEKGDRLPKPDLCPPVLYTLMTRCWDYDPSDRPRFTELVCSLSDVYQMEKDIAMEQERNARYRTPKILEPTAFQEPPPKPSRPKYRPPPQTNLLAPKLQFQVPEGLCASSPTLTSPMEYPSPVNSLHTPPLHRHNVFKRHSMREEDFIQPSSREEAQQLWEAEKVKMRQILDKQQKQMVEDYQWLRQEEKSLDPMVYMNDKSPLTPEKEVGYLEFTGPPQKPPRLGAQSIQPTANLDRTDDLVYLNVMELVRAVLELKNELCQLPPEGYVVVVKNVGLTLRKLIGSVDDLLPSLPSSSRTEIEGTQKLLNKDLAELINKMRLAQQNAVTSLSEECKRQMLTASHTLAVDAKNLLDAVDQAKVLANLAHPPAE
# CYP2C9 inh: inhibitors of human CYP2C9; hit rate 20% among 96,000; CYP2C9 Supersomes, luciferin-H conversion, luminescence; inhibition, % at 5 µM; P11712;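 active = blocking of liver enzyme CYP2C9 beyond about 50% at 5 µM, limit read from the data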
# CYP2C19 inhib: human CYP2C19 inhibition | P33261 | CYP2C19 Supersomes, luciferin-H EGE luminescence, 30 min | inhibition, % at 5 µM | hit rate 21% among 96,000;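 active = CYP2C19 inhibition above a set limit at 5 µM in the primary screen, cut at about 50% in these data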
# Hits are given with their value; - = inactive; . = no result shown. An excerpt weighted towards active compounds, which were near 27% of everything screened.
SMILES,CYP2C9 act,Cav3 T inh,CYP2C19 act,PTK2B oligo ant,CYP2C9 inh,CYP2C19 inhib
Cc1ccc(C)c(C(=O)c2c(C)nc3sccn23)c1,-,-,-,-,-,95
CCNc1nc(OCCNS(=O)(=O)c2cc(C)ccc2C)nc(N(C)C)n1,-,-,-,-,-,58
c1ccc(Nc2cc(-c3ccccc3)nc3ncnn23)cc1,-,-,-,-,-,-
Clc1ccccc1CSc1nnc(-c2cccnc2)n1Cc1ccco1,-,-,-,-,-,71.1
Cc1ccc(-n2nnnc2SCC(=O)Nc2ccccc2N2CCCCC2)cc1C,-,-4.09,-,-,-,79.7
Cc1ccc(S(=O)(=O)CCC(=O)NCc2ccco2)cc1,-,-,-,-,-,-
COc1ccc(N/N=C(\C=N\O)C(=O)c2ccc(OC)cc2)cc1,-,-,-,-,88,75
CNS(=O)(=O)c1cc(OC)ccc1OC,-,-,-,-,-,-
CC(C)OP(=O)(OC(C)C)C1(O)C(=O)Nc2ccccc21 (centres undefined),-,-,-,-,-,-
O=C(CCc1ccccc1)Nc1ccc(NC(=O)c2ccco2)cc1,-,-,-,-,81.5,71.1
CCCc1nnc(NC(=O)Cn2c(=O)oc3ccccc32)s1,-,-,-,-,54,-
CCC(C(=O)Nc1cc(C)on1)c1ccccc1 (centres undefined),-,-,-,-,54.2,65.2
c1ccc(-n2nnnc2OCCOc2nnnn2-c2ccccc2)cc1,-,-,-,-,-,-
O=[N+]([O-])c1cc(/C=N\Nc2nccs2)ccc1O,-,.,-,.,-,-
CS(=O)(=O)N1CCCC(C(=O)NCCc2ccc(Cl)cc2)C1 (centres undefined),-,-,-,-,-,-
O=C(CN1C(=O)C2CC=CCC2C1=O)NCC1COc2ccccc2O1 (centres undefined),-,-,-,-,-,-
Cc1ccc(C2CC(c3ccc(Cl)cc3)=NNC2=O)cc1 (centres undefined),-,-,-,-,-,85
CSCCC(NC(=O)c1ccccc1)c1nc(-c2ccccc2)no1 (centres undefined),-,-,-,.,-,-
CCOC(=O)CC(=O)CSc1nc(-c2cccnc2)ccc1C#N,-,-,-,-,-,-
CCOC(=O)c1cnc(SCC(=O)Nc2nc(C)c(C)s2)nc1N,-,-,-,-,91,51
Cc1nc2ccccn2c1C(=O)N=Nc1c(O)n(CCC(C)C)c2ccccc12,.,.,.,-,.,.
CCCN1CCN(c2nc3c([nH]2)c(=N)ncn3CC(O)CO)CC1 (centres undefined),-,-,-,-,-,-
COc1ccc(-c2c3c(=O)n(C)c(=O)n(C)c3cn2Cc2ccccn2)cc1,-,-,-,-,-,-
Clc1ccc2c(c1)c1ccccc1n2CN1CCOCC1,-,-,-,-,-,72.5
COc1ccccc1N(CC(=O)Nc1cccnc1)S(=O)(=O)c1ccccc1,-,-,-,-,100.3,90.2
SMILES,CYP2C9 act,Cav3 T inh,CYP2C19 act,PTK2B oligo ant,CYP2C9 inh,CYP2C19 inhib
COc1ccccc1CNC(=O)CCN1C(=O)COc2ccc(C)cc21,-,-,-,-,-,62.0
NC(=O)c1ccsc1NC(=O)CSc1nnc(C2CC2)n1Cc1ccccc1,-,.,-,-,-,-
CCCC1=C(C(=O)OCC)C(c2ccccc2OC)NC(=O)N1 (centres undefined),-,-,-,-,-,-
CC(C)CC(/C(O)=C(\C#N)c1nc2ccccc2[nH]1)N1C(=O)c2ccccc2C1=O (centres undefined),-,-6.58,-,-,94.7,96.2
Cc1ccc(C(C)C)c(OCC(=O)Nn2c(C)nc3ccccc3c2=O)c1,-,-5,-,-,84,-
O=C(COc1ccc(S(=O)(=O)N2CCCC2)cc1Cl)NCc1ccco1,-,-,-,-,85,-
CCC(CC)C(=O)Nc1nnc(SCC(=O)N2CCN(c3ccccc3OC)CC2)s1,-,-,-,-,73.4,50.3
O=c1[nH]c2ccccc2n1CCCN1CCN(C(c2ccccc2)c2ccccc2)CC1,.,-5,.,.,.,.
CC(=O)c1ccc(N2CCN(C(=S)Nc3ccccc3)CC2)cc1,-,-,-,-,-,-
CNC(=O)CN(c1cccc(Br)c1)S(C)(=O)=O,-,-,-,-,-,-
Cn1c(=O)c2c(SCc3cccnc3)nc(CC(C)(C)C)nc2n(C)c1=O,-,-,-,.,98,90
COC(=O)C1=C(C)N(C2CCCCC2)C(=O)C1,-,-,-,-,-,55
CC(C)COC(=O)c1ccc2c(c1O)C(=O)c1ccccc1C2=O,-,-,-,-,-,-
COc1cc(C2C3=C(CC(c4ccco4)CC3=O)Nc3ccccc3N2C(C)=O)cc(OC)c1OC (centres undefined),-,-,-,-,-,-
COc1ccc2c(CC(=O)NCc3ccc4c(c3)OCO4)coc2c1,-,-,-,-,89,96
O=c1[nH]nnc2sc3c(c12)CCCC3,.,-,.,-,.,.
COC(=O)C1Cc2c([nH]c3ccccc23)C(C)N1 (centres undefined),2.6,-,-,-,-,50
COc1ccc(N2CC(C(=O)NCc3cccnc3)CC2=O)cc1 (centres undefined),-,-,-,-,-,-
COC(=O)c1ccccc1NC(=O)CSc1nnnn1C1CCCCC1,-,-,-,-,-,-
COc1cccc(CNC(=O)c2cc3ccccn3n2)c1,-,-,-,.,-,66
Cc1cc(NC(=O)CSc2nc3ccccc3c(=O)n2Cc2ccc(F)cc2)no1,-,.,-,-,-,-
Cc1cc(C(=O)OCc2nc3ccccc3s2)c(C)o1,-,.,-,-,-,-
Cc1ccc(-c2nc3ccccc3c(C(=O)NCc3cccs3)c2C)cc1,-,-,-,-,95,87
O=C(CNc1ccccc1)Nc1ccc(F)cc1,-,-,-,-,-,56
COc1ccc(CNn2c(-c3cccc(C)c3)nc3ccccc3c2=O)cc1OC,-,-,-,-,-,81
SMILES,CYP2C9 act,Cav3 T inh,CYP2C19 act,PTK2B oligo ant,CYP2C9 inh,CYP2C19 inhib
COc1cccc(OC)c1/C(O)=C(\C#N)c1nc2ccccc2[nH]1,-,-,-,-,-,58.5
O=C(CCC1N=C2c3ccccc3N=C(SCc3ccc(Cl)cc3)N2C1=O)NCc1ccco1 (centres undefined),-,-,-,-,77,-
CCCCOc1ccccc1Cn1c(=O)oc2ccc(C)cc21,-,-,-,-,88,87
CS(=O)(=O)N(Cc1ccccc1)c1ccccc1C(=O)Nc1ccccc1C(=O)NCc1ccco1,-,-,-,-,83.6,89.3
COc1ccc(C2C(C(N)=O)=C(C)Nc3nc(-c4ccccc4Cl)nn32)c(OC)c1 (centres undefined),-,-,-,.,-,-
COC(=O)C1=C(C)NC(=O)CC1c1ccccc1 (centres undefined),.,-,.,-,.,.

# Source: PubChem BioAssay
